Laboratory results from PubChem BioAssay (NCI).
About 79,000 compounds went through this panel and 15% of them were active in at least one assay; those are over-represented in the sample as a whole. Unmarked numbers belong to inactive results. Active and inactive are the calls of the source. Rule as the data show it: active = growth inhibition above about 70%; inactive = the rest.

Test: NCI Yeast Anticancer Drug Screen. Data for the bub3 strain (AID 167)
Conditions: S. cerevisiae bub3 mutant strain, at 50.0 µM, active compounds read high
How it was run: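 Growth of a checkpoint-deficient yeast mutant is measured after compound exposure. Values represent inhibition relative to vehicle.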
`CC(=O)Sc1ccc(Br)cc1` gave a growth inhibition of 60.3%.
For `CC(C)OCc1cccc2ccnc(COC(C)C)c12`, the growth inhibition was 20.2%.
`Nc1ccc2c(c1)C(=O)c1ccccc1-2` showed a growth inhibition of -6.55%.
With `O=C1Nc2ccc([N+](=O)[O-])c3c([N+](=O)[O-])ccc1c23` the growth inhibition was 34.2%.
For `Cc1ccc(NC(=O)Oc2ccc(C(C)(C)C)cc2Br)cc1NC(=O)Oc1ccc(C(C)(C)C)cc1Br`, the growth inhibition was 28.4%.
In the case of `O=C1C(Cl)=C(Nc2ccc(S(=O)(=O)O)cc2)C(=O)c2ccccc21`, the growth inhibition is reported as 99.5% (active).
Work on `N/C(=N\OC(=O)Nc1ccccc1)c1ccccc1` yielded a growth inhibition of 11.7%.
For `O=C1c2ccccc2C(=O)c2cc(N3C(=O)C=CC3=O)ccc21`, the growth inhibition was 87.8% (active).
For `CCCCN=C(c1ccc(O)cc1)c1ccc(OC)cc1O`, the growth inhibition was 58%.
For `Cc1ccc(S(=O)(=O)c2cc(O)c(O)c3ccc(Br)cc23)cc1`, the growth inhibition was 83.8% (active).
For `CC(C)(C)NC(=S)N/N=C/c1cc(Cl)cc(Cl)c1O`, the growth inhibition was 84.7% (active).
In the case of `Oc1ccc2c(c1)OCC1c3ccccc3OC21` (stereo not given), the growth inhibition is reported as 75% (active).
With `OCCSC(=S)Nc1ccc(Cl)c(Cl)c1` the growth inhibition was 99.8% (active).
Compound `CCCC[N-]CC(O)C[NH-].O=C(O)CC(=O)O.[Pt+2]` (stereo not given) has a growth inhibition of 0.55%.
In the case of `N=C(N)c1cccc(-c2ccc(-c3ccccc3)o2)c1`, the growth inhibition is reported as 79% (active).
In the case of `C#CC(CC(C)C)(CC(C)C)OC(=O)Nc1ccccc1`, the growth inhibition is reported as 97.5% (active).
In the case of `CCCCOc1ccc(-c2c(COC(=O)NC)c(COC(=O)NC)c(C)n2C)cc1`, the growth inhibition is reported as 87.3% (active).
In the case of `O=C(Nc1cccc2ccccc12)OCCCCCCl`, the growth inhibition is reported as 97.2% (active).
In the case of `C=CCOc1ccc(/C=N/NC(N)=S)cc1`, the growth inhibition is reported as 88.1% (active).
`Fc1ccc2[nH]ccc2c1` gave a growth inhibition of 62.3%.
Work on `C=C1C(=O)[C@]23C[C@H]1CC[C@H]2[C@@]12CO[C@@H](O)[C@@H]1C(C)(C)[C@@H](O)C[C@@H]2OC3=O` yielded a growth inhibition of -0.9%.
In the case of `N#Cc1ccc([N+](=O)[O-])cc1C#N`, the growth inhibition is reported as 97.6% (active).
Work on `N=C(N)c1ccc(Oc2ccc(Oc3ccc(C(=N)N)cc3)cc2)cc1` yielded a growth inhibition of 65.7%.
For `CCC=Nc1c(O)cc(-c2ccccc2)n(C)c1=O`, the growth inhibition was 70% (active).
Work on `COc1ccc(CN2CCCN(Cc3ccc(OC)cc3OC)C2c2cc(Cl)ccc2O)c(OC)c1` yielded a growth inhibition of 5.1%.
In the case of `CCN(CC)c1ccc(/C=C2/C[N+](C)(C)C/C(=C/c3ccc(N(CC)CC)cc3)C2=O)cc1`, the growth inhibition is reported as 81.5% (active).
With `O=P1(Cc2ccccc2)c2ccccc2-c2ccccc21` the growth inhibition was 88.7% (active).
With `CN(C)CCCNc1cc(O)c2c(c1O)C(=O)c1ccccc1C2=O` the growth inhibition was 98.3% (active).
`CCCCC#CC(=O)OCCCCC` showed a growth inhibition of -14.6%.
Work on `CCCCCCN(CCCCCC)CCC(=O)c1ccc2cc(Cl)c3ccccc3c2c1` yielded a growth inhibition of 33.2%.
For `CC(C)C1=C2CCC3(C)C(CCC4C5C6OCC5(CCC6(C)C)CCC43C)C2(C)CC1` (stereo not given), the growth inhibition was 77% (active).
With `O=C(CC(O)(CC(=O)OCc1ccccc1)C(=O)OCc1ccccc1)OCc1ccccc1` the growth inhibition was 99.4% (active).
For `CCc1c(C)[nH]c2c([N+](=O)[O-])cccc12`, the growth inhibition was 96% (active).
Compound `CSc1ncc2c(n1)-c1ccccc1OC2NC1CC1` (stereo not given) has a growth inhibition of 14.6%.
For `CC(C)c1cc(O)c2c(c1O)C1CC3C(C)(C)CCC[C@]23C(=O)O1` (stereo not given in full), the growth inhibition was 94.7% (active).
In the case of `O=C1C(=O)c2cc(Br)cc([N+](=O)[O-])c2-c2ccc(Br)cc21`, the growth inhibition is reported as 98.3% (active).
With `NSc1ccccn1` the growth inhibition was 99% (active).
With `CCCCCCCCCCCCOC(=O)C[n+]1cccc(C(=O)Nc2ccccc2)c1` the growth inhibition was 98.8% (active).
In the case of `NC(=S)SCCC(=O)O`, the growth inhibition is reported as -21.9%.
For `O=C(O)Cc1ccc2c3c(cccc13)CC2`, the growth inhibition was 92.2% (active).
